In the supplement of paper PMC7156485 one finds H1.0 immunofluorescence intensity data, which are given here for 32 compounds.

Each structure is given as a SMILES string. A number with no mark means an inactive call.
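Further: TDF is a line of transformed human dermal fibroblasts of mesenchymal origin.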

The assay has as its system TDF. Put plainly: H1.0 immunofluorescence intensity relative to DMSO (% of DMSO); higher = stronger H1.0 induction, active = 120 or more. Particulars: concentration: 10 µM; 24 h. The method in brief: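 HCC1569 and TDF cells (800 per well, 384-well plates, RPMI with 10% FBS) were treated with compounds at 10 µM for 24 h at 37 °C, in triplicate. Cells were fixed in 3.7% formaldehyde and stained with a rabbit anti-H1.0 antibody, an AlexaFluor 647 secondary and DAPI; six fields per well were imaged at ×10. H1.0 nuclear intensity or cell number is expressed as percent of the plate DMSO control, taking the median of replicates. HCC1569 values were smoothed for positional effects.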
In the case of `COc1ccc(-c2cc(=O)c3c(O)c(OC)c(OC)cc3o2)cc1O`, the H1.0 immunofluorescence intensity was 102.

Turning to `OC(Cn1cncn1)(Cn1cncn1)c1ccc(F)cc1F` [Fluconazole], the H1.0 immunofluorescence intensity was 93.8.

For `CC(N)C1CCC(C(=O)Nc2ccncc2)CC1.Cl.Cl` (configuration not stated), the H1.0 immunofluorescence intensity was 87.3.

With `COc1ccc(CNC(=O)c2sc3nc(C)cc(C)c3c2N)cc1`, the H1.0 immunofluorescence intensity is 97.5.

As for `CS(=O)(=O)N1CCN(Cc2cc3nc(-c4cccc5[nH]ncc45)nc(N4CCOCC4)c3s2)CC1`, the H1.0 immunofluorescence intensity is 85.3.

Take `CCCCCC=CCC=CCC=CCC=CCCCC(=O)OC(CO)COC(=O)CCCCCCCCCCCCCCCCC` (configuration not stated) [1-Stearoyl-2-arachidonoyl-glycerol]: the H1.0 immunofluorescence intensity was 98.4.

On to `CCC1(O)CC2CN(CCc3c([nH]c4ccccc34)C(C(=O)OC)(c3cc4c(cc3OC)N(C)C3C(O)(C(N)=O)C(O)C5(CC)C=CCN6CCC43C65)C2)C1.O=S(=O)(O)O` (configuration not stated) [Vindesine sulfate], for which the H1.0 immunofluorescence intensity is 155 (active).

In the case of `CSc1nc2ccc3nc(NC(=O)C(c4ccccc4)c4ccccc4)sc3c2s1`, the H1.0 immunofluorescence intensity was 99.4.

For the compound `N#Cc1c(-c2ccccc2)cc(-c2cc(Br)ccc2O)[nH]c1=O` [PIM1 Kinase Inhibitor II], the H1.0 immunofluorescence intensity is 93.5.

Consider `C=CCn1c(=O)c2c(nc(-c3ccc(S(=O)(=O)O)cc3)n2C)n(C)c1=O` [1-Allyl-3,7-dimethyl-8-p-sulfophenylxanthine], for which the H1.0 immunofluorescence intensity is 99.2.

As to `CCCCCC(O)C=CC1C(O)CC(O)C1CC=CCCCC(=O)O` (configuration not stated) [Prostaglandin F2a], the H1.0 immunofluorescence intensity is 97.6.

For `CCCCCC=CCC=CCC=CCC=CCCCC(=O)OC(COCCCCCCCCCCCCCCCC)COP(=O)([O-])OCC[N+](C)(C)C` (configuration not stated) [Arachidonyl-PAF], the H1.0 immunofluorescence intensity was 93.

`COc1cccc2c1C1CN(CCCCn3c(=O)[nH]c4c(sc5ncc(-c6ccccc6)nc54)c3=O)CC1CO2.Cl` (configuration not stated) [Fiduxosin hydrochloride]: the H1.0 immunofluorescence intensity was 102.

For `Nc1nc(OCc2ccccc2)c2[nH]cnc2n1` [O6-benzylguanine], the H1.0 immunofluorescence intensity was 101.

With `CC1CC2C(C(O)CC3(C)C2CCC3(O)C(=O)CO)C2(C)C=CC(=O)C=C12` (configuration not stated) [Methylprednisolone], the H1.0 immunofluorescence intensity was 88.6.

With `CN1C(C(=O)Nc2ccccn2)=C(O)c2ccccc2S1(=O)=O` [Piroxicam], the H1.0 immunofluorescence intensity is 96.9.

Take `CCOc1cc2ncnc(Nc3cccc(Br)c3)c2cc1OCC` [Compound 56]: the H1.0 immunofluorescence intensity was 92.6.

Turning to `CCOC(=O)c1cnc2c(cnn2CC)c1NN=C(C)C` [Etazolate], the H1.0 immunofluorescence intensity was 95.6.

As for `CC(=O)SCC(Cc1ccccc1)C(=O)NCC(=O)OCc1ccccc1` (configuration not stated) [Racecadotril], the H1.0 immunofluorescence intensity was 91.5.

Turning to `C[C@H](C#Cc1ccc(Cc2ccc(F)cc2)s1)N(O)C(N)=O`, the H1.0 immunofluorescence intensity was 100.

As for `O=C(O)CNC(=O)C(=O)O` [2-(carboxymethylamino)-2-oxoacetic acid], the H1.0 immunofluorescence intensity was 93.7.

On to `COc1cc2ncnc(Sc3nnc(C)s3)c2cc1OC`, for which the H1.0 immunofluorescence intensity was 108.

`CCN1CCCC1CNC(=O)c1cc(S(N)(=O)=O)ccc1OC` [(S)-(-)-Sulpiride]: the H1.0 immunofluorescence intensity is 99.8.

Turning to `Cl.O=S(=O)(c1cccc2cnccc12)N1CCCNCC1`, the H1.0 immunofluorescence intensity was 92.4.

Consider `CC(C)NCC(O)COc1ccc(CCOCC2CC2)cc1.Cl` (configuration not stated) [Betaxolol.HCl], for which the H1.0 immunofluorescence intensity is 90.4.

In the case of `CC(C)(C)C1(O)CCN2CC3c4ccccc4CCc4cccc(c43)C2C1.Cl` (racemic), the H1.0 immunofluorescence intensity was 88.7.

As to `COc1ccc2c(c1)c(CC(=O)N1CCOCC1)c(C)n2C(=O)c1ccc(Cl)cc1` [Indomethacin morpholinylamide], the H1.0 immunofluorescence intensity is 90.6.

Consider `Cl.c1ccc(C2CN3CCSC3=N2)cc1` (configuration not stated) [Tetramisole hydrochloride], for which the H1.0 immunofluorescence intensity was 91.7.

On to `CC12CC3CC(C)(C1)CC(N)(C3)C2.Cl` [Memantine hydrochloride], for which the H1.0 immunofluorescence intensity is 101.

Take `CCCCCC(CC(=O)NO)C(=O)NC(C(=O)N1CCCC1CO)C(C)C` (configuration not stated) [Actinonin]: the H1.0 immunofluorescence intensity is 108.

Turning to `CN(C)c1ccnc2sc3c(=O)n(N4CCCCCC4)cnc3c12`, the H1.0 immunofluorescence intensity was 91.

In the case of `c1ccc2c(Cc3c[nH]c4ccccc34)c[nH]c2c1` [Diindolylmethane], the H1.0 immunofluorescence intensity is 98.8.
